Records with an inconclusive call do not appear. Entries that show only a call come without a potency. Activity calls are given as the source filed them. Unless noted, calls follow the shape of the full dose curve.
Target: Estrogen receptor (Homo sapiens) (UniProt P03372)
Assay: qHTS assay to identify small molecule agonists of the estrogen receptor alpha (ER-alpha) signaling pathway using the BG1 cell line (AID 743079; active = well fitted activation curve with a large enough effect in the repeat runs; also: nearly all actives have a fitted effect of over 20% in size)
Conditions: BG1Luc4E2 cells, ERE-luciferase agonist, 22 h; activation: at 70.3 µM (top of the series)
Potency is read from the fitted curve at half-maximal effect.

Estrogen receptor (Homo sapiens), sequence (P03372 whole entry, looked up): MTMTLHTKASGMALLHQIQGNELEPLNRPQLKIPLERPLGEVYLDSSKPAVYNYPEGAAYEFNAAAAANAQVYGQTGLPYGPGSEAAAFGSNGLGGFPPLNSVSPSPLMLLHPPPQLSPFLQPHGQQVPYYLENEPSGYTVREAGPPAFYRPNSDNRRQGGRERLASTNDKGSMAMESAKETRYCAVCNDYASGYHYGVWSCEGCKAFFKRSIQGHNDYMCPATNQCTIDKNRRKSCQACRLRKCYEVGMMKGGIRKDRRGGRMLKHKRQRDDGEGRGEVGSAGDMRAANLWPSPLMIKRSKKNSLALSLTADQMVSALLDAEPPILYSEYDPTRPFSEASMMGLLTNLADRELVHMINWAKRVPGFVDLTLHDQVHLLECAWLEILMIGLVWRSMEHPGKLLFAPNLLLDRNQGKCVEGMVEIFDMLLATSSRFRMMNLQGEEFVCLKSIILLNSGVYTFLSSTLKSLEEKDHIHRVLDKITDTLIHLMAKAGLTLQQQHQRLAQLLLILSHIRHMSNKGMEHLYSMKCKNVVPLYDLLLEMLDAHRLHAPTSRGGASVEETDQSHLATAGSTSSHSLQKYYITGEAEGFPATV

SMILES | Potency
CNC[C@@H]1CC[C@@H](N)[C@@H](O[C@H]2[C@H](O)[C@@H](O[C@H]3OC[C@](C)(O)[C@H](NC)[C@H]3O)[C@H](N)C[C@@H]2N)O1 | inactive
CCc1ccc(S(=O)(=O)O)cc1 | 0.298 µM (active)
C#CCC(Cc1cnc2nc(N)nc(N)c2n1)c1ccc(C(=O)N[C@@H](CCC(=O)O)C(=O)O)cc1 (stereo not given in full) | inactive
CO[C@H]1[C@@H](O)[C@H](N)[C@@H](O[C@H]2O[C@H]([C@H](C)N)CC[C@H]2N)[C@H](O)[C@@H]1N(C)C(=O)CN | 33.5 µM (active)
CCCCC(O)c1ccccc1 (stereo not given) | 21.1 µM (active)
CN[C@H]1CCc2cc(OC)c(OC)c(OC)c2-c2ccc(OC)c(=O)cc21 | inactive
COc1cc(/C=C/C(=O)N2CCN(CC(=O)N3CCCC3)CC2)cc(OC)c1OC | inactive
O=C(OCc1ccccc1)c1cccnc1 | inactive
O=c1[nH]cnc2[nH]cc(CN3CCCCC3)c12 | inactive
CC(=O)N[C@@H]1C(O[C@H]2O[C@H](C(=O)O)C(O)[C@H](O)[C@H]2O)[C@H](O)[C@@H](CO)O[C@H]1O[C@@H]1C(C(=O)O)O[C@@H](O[C@H]2[C@H](O)[C@@H](CO)OC(O)[C@@H]2NC(C)=O)[C@H](O)[C@H]1O (stereo not given in full) | inactive
O=C[C@H](O)[C@@H](O)[C@H](O[C@H]1O[C@H](CO)[C@@H](O[C@H]2O[C@H](CO)[C@@H](O)[C@H](O)[C@H]2O)[C@H](O)[C@H]1O)[C@H](O)CO | 26.6 µM (active)
OCC(O)COc1ccc(Cl)cc1 (stereo not given) | inactive
C=CCN1CCCC1CNC(=O)c1cc(S(N)(=O)=O)cc(OC)c1OC (stereo not given) | inactive
CC(=O)[C@@]1(O)CC[C@H]2[C@@H]3C=C(Cl)C4=CC(=O)[C@@H]5C[C@@H]5[C@]4(C)[C@H]3CC[C@@]21C | inactive
COC(=O)[C@@H](N)CS | 26.6 µM (active)
CCCCCCCCCCCCCCCCCC(=O)OCCO | 9.44 µM (active)
C=C1c2c(Cl)ccc(O)c2C(O)=C2C(=O)[C@]3(O)C(O)=C(C(N)=O)C(=O)[C@@H](N(C)C)[C@@H]3[C@@H](O)[C@H]12 | inactive
NC(=S)N=Nc1ccc(NN=C(N)N)cc1 | inactive

SMILES | Potency
O=c1oc2cc(O)ccc2s1 | inactive
Nc1nc2[nH]cc(CCc3ccc(C(=O)N[C@@H](CCC(=O)O)C(=O)O)cc3)c2c(=O)[nH]1 | inactive
CCN(CC)CCOC(=O)c1cccnc1 | inactive
C[N+](C)(CCCCCC[N+](C)(C)C1c2ccccc2-c2ccccc21)C1c2ccccc2-c2ccccc21 | inactive
O=C1NCCN1c1ncc([N+](=O)[O-])s1 | inactive
CCOc1ccc(N=C(C)Nc2ccc(OCC)cc2)cc1 | inactive
CCCCCCCCCCCCCCCC(=O)OC[C@@H](COP(=O)([O-])OCC[N+](C)(C)C)OC(=O)CCCCCCCCCCCCCCC | 29.8 µM (active)
C=CCCCCCCCCC(=O)OC | inactive
Cc1c(O)cc2c(c1C)O[C@](C)(CCC[C@H](C)CCC[C@H](C)CCCC(C)C)CC2 | inactive
c1ccc2c(CCC3CCNCC3)c[nH]c2c1 | inactive
CC(=O)N(CC(C)C(=O)O)c1c(I)cc(I)c(N)c1I (stereo not given) | inactive
COc1cc(S(C)=O)ccc1-c1nc2ncccc2[nH]1 (stereo not given) | inactive
CC(=O)N[C@@H](CC(=O)N[C@@H](CCC(=O)O)C(=O)O)C(=O)O | inactive
CO/N=C(\C(=O)N[C@@H]1C(=O)N2C(C(=O)O)=C(CSC(=O)c3ccco3)CS[C@H]12)c1csc(N)n1 | inactive
Cc1onc(-c2ccccc2)c1C(=O)N[C@@H]1C(=O)N2[C@@H]1SC(C)(C)[C@@H]2C(=O)O | inactive
CCCc1ccc(C(=O)O)cc1 | inactive
N[C@H](CC(=O)O)C(=O)O | inactive

Tested on: not listed separately
Assay: qHTS assay to identify small molecule antagonists of the estrogen receptor alpha (ER-alpha) signaling pathway using the BG1 cell line (AID 743080);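 also: BG1 cells stimulated with 17beta-estradiol alongside compound; nearly all actives have a fitted effect of over 25% in size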
Conditions: BG1Luc4E2 ERE-luciferase antagonist mode, luminescence; series mostly up to 70.3 µM
Outline: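 After 5 days in phenol-red-free 10% charcoal-stripped FBS medium, BG1-Luc-4E2 cells were seeded, left 24 h at 37 C, co-treated with compounds and 17beta-estradiol for 21.5 h, then assayed for viability and luciferase.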

SMILES | Potency
CNC[C@@H]1CC[C@@H](N)[C@@H](O[C@H]2[C@H](O)[C@@H](O[C@H]3OC[C@](C)(O)[C@H](NC)[C@H]3O)[C@H](N)C[C@@H]2N)O1 | inactive
CCc1ccc(S(=O)(=O)O)cc1 | inactive
CO[C@H]1[C@@H](O)[C@H](N)[C@@H](O[C@H]2O[C@H]([C@H](C)N)CC[C@H]2N)[C@H](O)[C@@H]1N(C)C(=O)CN | inactive
CCCCC(O)c1ccccc1 (stereo not given) | inactive
CN[C@H]1CCc2cc(OC)c(OC)c(OC)c2-c2ccc(OC)c(=O)cc21 | 0.0841 µM (active)
COc1cc(/C=C/C(=O)N2CCN(CC(=O)N3CCCC3)CC2)cc(OC)c1OC | inactive
O=C(OCc1ccccc1)c1cccnc1 | inactive
O=c1[nH]cnc2[nH]cc(CN3CCCCC3)c12 | inactive
CC(=O)N[C@@H]1C(O[C@H]2O[C@H](C(=O)O)C(O)[C@H](O)[C@H]2O)[C@H](O)[C@@H](CO)O[C@H]1O[C@@H]1C(C(=O)O)O[C@@H](O[C@H]2[C@H](O)[C@@H](CO)OC(O)[C@@H]2NC(C)=O)[C@H](O)[C@H]1O (stereo not given in full) | inactive
O=C[C@H](O)[C@@H](O)[C@H](O[C@H]1O[C@H](CO)[C@@H](O[C@H]2O[C@H](CO)[C@@H](O)[C@H](O)[C@H]2O)[C@H](O)[C@H]1O)[C@H](O)CO | inactive
OCC(O)COc1ccc(Cl)cc1 (stereo not given) | inactive
C=CCN1CCCC1CNC(=O)c1cc(S(N)(=O)=O)cc(OC)c1OC (stereo not given) | inactive
Nc1ccn(C[C@@H](CO)OCP(=O)(O)O)c(=O)n1 | inactive
CC(=O)[C@@]1(O)CC[C@H]2[C@@H]3C=C(Cl)C4=CC(=O)[C@@H]5C[C@@H]5[C@]4(C)[C@H]3CC[C@@]21C | inactive
COC(=O)[C@@H](N)CS | inactive
CCCCCCCCCCCCCCCCCC(=O)OCCO | inactive
C=C1c2c(Cl)ccc(O)c2C(O)=C2C(=O)[C@]3(O)C(O)=C(C(N)=O)C(=O)[C@@H](N(C)C)[C@@H]3[C@@H](O)[C@H]12 | inactive
NC(=S)N=Nc1ccc(NN=C(N)N)cc1 | inactive

SMILES | Potency
O=c1oc2cc(O)ccc2s1 | inactive
Nc1nc2[nH]cc(CCc3ccc(C(=O)N[C@@H](CCC(=O)O)C(=O)O)cc3)c2c(=O)[nH]1 | inactive
CCN(CC)CCOC(=O)c1cccnc1 | inactive
C[N+](C)(CCCCCC[N+](C)(C)C1c2ccccc2-c2ccccc21)C1c2ccccc2-c2ccccc21 | inactive
O=C1NCCN1c1ncc([N+](=O)[O-])s1 | inactive
CCOc1ccc(N=C(C)Nc2ccc(OCC)cc2)cc1 | inactive
CCCCCCCCCCCCCCCC(=O)OC[C@@H](COP(=O)([O-])OCC[N+](C)(C)C)OC(=O)CCCCCCCCCCCCCCC | inactive
C=CCCCCCCCCC(=O)OC | inactive
Cc1c(O)cc2c(c1C)O[C@](C)(CCC[C@H](C)CCC[C@H](C)CCCC(C)C)CC2 | inactive
c1ccc2c(CCC3CCNCC3)c[nH]c2c1 | inactive
CC(=O)N(CC(C)C(=O)O)c1c(I)cc(I)c(N)c1I (stereo not given) | inactive
COc1cc(S(C)=O)ccc1-c1nc2ncccc2[nH]1 (stereo not given) | inactive
CC(=O)N[C@@H](CC(=O)N[C@@H](CCC(=O)O)C(=O)O)C(=O)O | inactive
CO/N=C(\C(=O)N[C@@H]1C(=O)N2C(C(=O)O)=C(CSC(=O)c3ccco3)CS[C@H]12)c1csc(N)n1 | inactive
Cc1onc(-c2ccccc2)c1C(=O)N[C@@H]1C(=O)N2[C@@H]1SC(C)(C)[C@@H]2C(=O)O | inactive
CCCc1ccc(C(=O)O)cc1 | inactive
N[C@H](CC(=O)O)C(=O)O | inactive
